Assay results reported in PubChem BioAssay AID489008 (National Center for Advancing Translational Sciences (NCATS), 2010).
Results filed as inconclusive are left out. The source made the active and inactive calls. Calls come from the whole dose curve; as a rule, active = well fitted inhibition curve with a large enough effect; inconclusive = small, poorly fitted or top-dose-only effect; inactive = flat fitted curve, though single readings scatter.

The compounds below were run against Ferritin light chain (Equus caballus) (UniProt P02791) (assay: Confirmation Assay for Identification of Novel General Anesthetics). Conditions: apoferritin 1-aminoanthracene fluorescence displacement.
Outline: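 Horse apoferritin (10 uM) pre-loaded with 1-AMA (50% saturated, PBS) exposed to compounds 10 min at room temperature; loss of 1-AMA fluorescence (380/535 nm) scaled between free and bound ligand, curves fitted with Hill equation.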
Note: nearly all actives have a fitted effect of over 40% in size.
Potency is the fitted concentration of half-maximal effect.

Ferritin light chain (Equus caballus), sequence (P02791 2-175 limits assumed): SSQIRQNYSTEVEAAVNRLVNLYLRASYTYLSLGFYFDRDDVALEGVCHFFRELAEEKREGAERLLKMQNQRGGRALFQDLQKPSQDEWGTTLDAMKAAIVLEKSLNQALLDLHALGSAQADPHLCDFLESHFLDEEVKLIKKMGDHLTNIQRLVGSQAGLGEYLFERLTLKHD

Potency, active:
Cc1ccc(O)c(Sc2cc(C)ccc2O)c1 7.94 µM, Nc1ccc2nc(SCc3cccc(F)c3)sc2c1 28.2 µM, N/C(Cc1ccc(Cl)cc1)=N\OC(=O)c1cccc2ccccc12 8.91 µM, CN(C)CC(=O)Nc1ccc(Oc2ccc(Cl)cc2)cc1 28.2 µM, O=C(COC(=O)CC1CC2CCC1C2)NC(=O)NCc1ccco1 (centres undefined) 22.4 µM, O=C(OCC(=O)C12CC3CC(CC(C3)C1)C2)c1cccnc1 22.4 µM, Cc1ccc(Cn2cccc(NC(=O)NCc3ccccc3)c2=O)cc1 7.08 µM, COc1ccc(CNC(=O)CN2N=C(c3ccc(Cl)cc3)CCC2=O)cc1 20.7 µM, O=c1c2ccccc2nnn1Cc1ccccc1Cl 15.8 µM, Cc1cccc(Nc2nc(Cl)ncc2F)c1C 28.2 µM, COc1ccccc1CC(=O)N1CCCc2ccccc21 31.6 µM, Cc1ccc(OCC(=O)N2CCCCCCC2)cc1C 35.5 µM, O=C(CSCCO)Nc1ccc(C2CCCCC2)cc1 20 µM, Fc1ccccc1CNc1ccc(Cl)c(Cl)c1 10 µM, COc1cc(CNCCO)ccc1OCCc1ccccc1 15.8 µM, Nc1nc(SCC(=O)C23CC4CC(CC(C4)C2)C3)n[nH]1 7.08 µM, Cc1cccc(NC(=O)N2CCCCCC2)c1 11.2 µM, Fc1ccc(CNc2ccc(CNc3ncn[nH]3)cc2)cc1 17.8 µM, C=Cc1ccc(Cn2nc(-c3ccc(C)cc3)ccc2=O)cc1 17.8 µM, CC(C)CCNC(=O)CN1N=C(c2ccc(Cl)cc2)CCC1=O 5.19 µM, CCCCSC(=O)Nc1ccccc1 7.08 µM, Cc1c(Br)cc(C(=O)N2CCCCCC2)c(C)c1C 17.8 µM, CC1CCCCC1NC(=O)COC(=O)c1ccc(N(C)C)cc1 (centres undefined) 11.2 µM, CC1CCCC(C)N1C(=O)COc1ccccc1F (centres undefined) 17.8 µM, COc1ccc(OCCC(=O)NCC23CC4CC(CC(C4)C2)C3)cc1 6.31 µM, Cc1cc(NS(=O)(=O)c2ccccc2)cc(Cl)c1O 11.2 µM, Cn1cc([N+](=O)[O-])c(C(=O)Nc2ccc(C3CCCCC3)cc2)n1 14.1 µM, Nc1nnc(SCC(=O)NC23CC4CC(CC(C4)C2)C3)s1 7.94 µM, Cc1cccc(OCCC(=O)OCC(=O)N2CCc3ccccc32)c1 10 µM, CC1(C)CC(=O)c2c(Cc3ccccc3)noc2C1 14.1 µM, Cc1cccc(N(C(=O)Nc2ccccc2)C2=NCC(C)S2)c1 (centres undefined) 25.1 µM, N/C(=N\OC(=O)Cc1ccc(-c2ccccc2)cc1)c1ccncc1 31.6 µM, Cc1ccccc1NCc1ccccc1O 15.8 µM, COc1ccc(-c2ccc(=O)n(CC(=O)NCc3ccco3)n2)cc1 14.1 µM, Cc1ccccc1Nc1cccc2nonc12 20 µM, Nc1nnc(SCc2ccccc2Cl)s1 14.1 µM, CCc1ccc(NC(=S)N2CCCCCCC2)cc1 14.1 µM, Fc1ccccc1SCc1nnc(-c2ccccc2Br)o1 15.8 µM, CC(C)(C)c1ccc(OCCC(=O)NC2=NCCS2)cc1 20 µM
